# Data: PubChem BioAssay (NCI)
# About 79,000 compounds went through this panel and 15% of them were active in at least one assay; those are over-represented in the sample as a whole. Unmarked numbers belong to inactive results. The source made the active and inactive calls. No stated cut-off is given here; in the data, active means growth inhibition above about 70%; inactive means the rest.
# Legend:
# [1] = NCI Yeast Anticancer Drug Screen. Data for the rad50 strain (AID 155);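 further: 0% = growth of vehicle-only cultures of the same strain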; settings: S. cerevisiae rad50 strain growth inhibition; at 50.0 µM; stronger effect = higher value
# Procedure, shortened: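 Cells are treated with compound, grown, and their growth is then scored against vehicle-only cultures of the same repair-deficient yeast strain.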
# [2] = NCI Yeast Anticancer Drug Screen. Data for the mec2-1 strain (AID 157); settings: S. cerevisiae mec2-1 strain, at 50.0 µM, stronger effect = higher value
# Procedure, shortened: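 Readout is yeast growth inhibition, normalised to vehicle-treated controls, in the mec2-1 strain exposed to compound.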
# [3] = NCI Yeast Anticancer Drug Screen. Data for the sgs1 mgt1 strain (AID 161);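 further: 0% = growth of cultures given vehicle only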; settings: S. cerevisiae sgs1 mgt1 strain, at 50.0 µM, stronger effect = higher value
# Procedure, shortened: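 Growth of a repair-deficient yeast mutant was monitored after compound treatment and expressed as inhibition relative to vehicle-treated cultures.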
# [4] = NCI Yeast Anticancer Drug Screen. Data for the cln2 rad14 strain (AID 165);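 further: 0% = growth equal to vehicle treated cultures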; settings: S. cerevisiae cln2 rad14 strain, at 50.0 µM, stronger effect = higher value
# Procedure, shortened: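 Relative to vehicle controls, growth inhibition of compound-treated cln2 rad14 yeast was recorded.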
# [5] = NCI Yeast Anticancer Drug Screen. Data for the bub3 strain (AID 167); settings: S. cerevisiae bub3 mutant strain, at 50.0 µM, stronger effect = higher value
# Procedure, shortened: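 Part of a panel of yeast mutants defective in DNA damage repair or cell cycle regulation. Each strain is grown with compound, and inhibition is calculated relative to solvent-treated cultures.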
# [6] = NCI Yeast Anticancer Drug Screen. Data for the mlh1 rad18 strain (AID 175); settings: S. cerevisiae mlh1 rad18 strain growth inhibition; at 50.0 µM; stronger effect = higher value
# Procedure, shortened: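 Test agents were incubated with a yeast strain of defined genotype (DNA damage repair defect). Inhibition of growth was derived by comparison with vehicle-exposed cultures.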
SMILES,growth inhibition [1],growth inhibition [2],growth inhibition [3],growth inhibition [4],growth inhibition [5],growth inhibition [6]
O=C1OC(/C=C/c2ccccc2)=NC/1=C\c1ccccc1O,16.1%,8.6%,20%,23.4%,0.7%,6.6%
FC1(F)C2(OCCO2)C(F)(F)C12OCCO2,-1.6%,-5.25%,-1.8%,-1.1%,-8.5%,-4.8%
C/C([O-])=N\[N+](C)(C)Cc1ccccc1,-4.65%,0.8%,-11.7%,-23.4%,-6.6%,5.8%
O=c1cc(-c2ccc(Cl)cc2)oc(-c2ccc(Cl)cc2)c1,5.5%,-7.65%,4.05%,-35.9%,0.7%,2.8%
CCC(CC)NCCCNc1cc(OC)cc2cccnc12,20.8%,33.6%,53.8%,4.65%,30.9%,48.6%
O=C(O)CO,-7.7%,3.05%,-6.25%,-1.25%,-9.15%,-29.1%
O=C1OC([C@H](O)c2cccnc2)c2ccccc21 (some centres undefined),-17.1%,-24.9%,-39.4%,-22.9%,-26.1%,-21.6%
CN(C)C(=S)Oc1ccc([N+](C)(C)C)cc1,-3.7%,3.55%,2.5%,-4.6%,3.15%,-1%
Nc1cc(Cl)nc(Cl)n1,1.5%,-25.6%,2.45%,10.1%,-19.4%,3.8%
Cc1ccc(S(=O)(=O)NNC(=O)c2ccc[nH]2)cc1,-1.5%,-24.2%,-7.85%,7.65%,9.9%,6.35%
Cc1cc([N+](=O)[O-])ccc1NC(=O)OC(C)C,-12.6%,-30.2%,3.05%,8.8%,1.35%,-9.35%
COc1ccc(C(=O)N/N=C/c2cccc(OC)c2OC)cc1,-6.3%,-4.75%,-20.1%,-26.2%,13.1%,-41.8%
CCCC(CCC(C)=O)[N+](=O)[O-] (centres undefined),-9.05%,-3.15%,-8.85%,-14.2%,1%,12%
CCOC(=O)C(C)(C)/C=C\C(Cl)=C(Cl)Cl,4.1%,4.2%,8.75%,4.25%,19.2%,-34.5%
Nc1ncc2ncn(C3CCC(CO)O3)c2n1 (centres undefined),-6.9%,-10.1%,-22.2%,-4.65%,-10.8%,-6.45%
CCCCCCOC(=O)CCBr,5%,2.35%,-3.15%,-4.55%,4.55%,1.4%
C1CCCCC2(CCCCCCCCC3(CCC1)OCCO3)OCCO2,-2%,-21.2%,-8.5%,25.6%,1.1%,-5.25%
CCCC(=O)OCC(C)(C)COC(=O)CCC,-5.65%,-13.2%,10.9%,3.5%,16%,6.6%
Cc1nc2c(SCc3ccccc3)ncnc2o1,16.1%,-9.5%,14.9%,22.8%,35.4%,19.5%
CC(CCl)NS(=O)(=O)c1ccccc1 (centres undefined),2.1%,2.85%,-2.85%,0.85%,-7.5%,-8.05%

SMILES,growth inhibition [1],growth inhibition [2],growth inhibition [3],growth inhibition [4],growth inhibition [5],growth inhibition [6]
COC1CCC(C(C)(C)C)CC1 (centres undefined),2.45%,-11.6%,0.15%,-3.8%,5.85%,-21.7%
Cc1ccc(C)c(NC(=O)Oc2cc(C)c(Cl)cc2C(C)C)c1,85.8% (active),99.2% (active),98.5% (active),72.8% (active),98.5% (active),98.8% (active)
O=CNCC(=O)Nc1ccccc1,-8.4%,-2.45%,-3.45%,-6.9%,10.8%,-10.4%
CC(O)CNC(=O)Nc1ccccc1 (centres undefined),-26.9%,-26.8%,-9.8%,-5.25%,3.95%,-17.6%
NC(=O)c1[nH]nc(C2OC(CO)C(O)C2O)c1O (centres undefined),8%,-27.2%,7.35%,-0.05%,-22.9%,8.75%
CCOC(C)(OCC)c1ccccc1,-9.15%,20.6%,-2.1%,23.5%,8.55%,29.4%
CCOC(=O)NC(=O)c1cn(CCCOC(=O)CCCCCCCCCCC(=O)OCCCn2cc(C(=O)NC(=O)OCC)c(=O)[nH]c2=O)c(=O)[nH]c1=O,-28.5%,-24.2%,-12.4%,18.6%,-0.95%,-18.9%
CCC1=Nc2ccccc2C(c2ccccc2)NC1=O (centres undefined),-2%,-19.7%,4.5%,6%,-9.65%,24.9%
Cc1nn(C(=O)c2ccncc2)c2c1C(c1ccccc1[N+](=O)[O-])SC(N)=N2 (centres undefined),21.4%,6.15%,40.1%,26.1%,43.6%,18.9%
CC(=O)Nc1ccc(S(=O)(=O)CCS(=O)(=O)c2ccc(NC(C)=O)cc2)cc1,7.35%,4.7%,-16.1%,-6.15%,3.65%,-9.45%
O=C1NC(=O)C2C3CCC(C3)C12 (centres undefined),13.6%,-6.15%,-7.65%,-41.8%,4.65%,0.4%
CCOc1ccccc1/C=C1\CCc2ccccc2C1=O,21.6%,34.8%,42.7%,0.4%,49.9%,23%
c1ccc(C2=NOC3C4CCC(C4)C23)cc1 (centres undefined),-37.6%,-20.4%,-28.4%,-21%,-8.85%,-20.1%
Cc1cc(C)nc(N)c1,3.75%,-11.8%,-0.4%,-21.8%,-3.25%,3.05%
O=c1c2cnc3cc(Cl)ccc3c2[nH]n1-c1ccc(Cl)cc1,-1.3%,0.45%,1.85%,-2.55%,2.75%,2.9%
CC(C)(C)OC(=O)CNC(=O)C(CSC(c1ccccc1)(c1ccccc1)c1ccccc1)N1C(=O)c2ccccc2C1=O (centres undefined),45.9%,32.5%,46.2%,31.9%,73.6% (active),49.5%
O=c1ccc2c([nH]1)CCCC2,-8.25%,-8.25%,-30.9%,1.35%,-9.15%,0.55%
CN(C)c1ccccc1CN1CCCN(Cc2ccccc2N(C)C)C1c1ccncc1,-16.3%,-10.1%,-12.3%,-0.25%,-16.2%,-1.55%
CC1(C)OC(=O)C(C(N)=O)C1c1ccc(Cl)cc1 (centres undefined),6.15%,0.8%,-5.65%,-3%,-6.25%,13.8%
